Data taken from PubChem BioAssay (Tox21).
Results filed as inconclusive are left out. Values without a mark were called inactive. Activity calls are given as the source filed them. Calls come from the whole dose curve; as a rule, active = well fitted cell-killing curve with a large enough effect in the repeat runs; inconclusive = weak or mixed curves, or effect the other way; inactive = flat fitted curve, though single readings scatter.

Assay: qHTS RealTime-Glo MT Cell Viability Assay in HepG2 cells - 40 hour (AID 1224870); note: nearly all actives have a fitted effect of over 50% in size
Details: RealTime-Glo luminescence; series mostly up to 76.8 µM; activity change, negative = cytotoxic: at the top concentration
Source text: National Center for Advancing Translational Sciences [NCATS]
NIH Chemical Genomics Center [NCGC]
U.S. Environmental Protection Agency [EPA]
National Institutes of Environmental Health Sciences [NIEHS]
National Toxicology Program [NTP]
U.S. Food and Drug Administration [FDA]
Measure of cell viability is critical in the cell-base assay. Analysis of cell viability is necessary for the characterization of cell responses to cytotoxic drugs and environmental stress. A RealTime-Glo MT Cell Viability Assay to monitor cell viability in real time of continues cell culture during 40 hours of compound treatment was used to screen Tox21 10K library compounds in HepG2 cells. The RealTime-Glo MT Cell Viability Assay is a nonlytic, homogeneous, bioluminescent method to measure cell viability in real time using a simple, plate-based method. The assay involves adding NanoLuc luciferase and a cell-permeant prosubstrate to cells in culture. Viable cells reduce the proprietary prosubstrate to generate a substrate for NanoLuc luciferase. This substrate diffuses from cells into the surrounding culture medium, where it is rapidly used by the NanoLuc Enzyme to produce a luminescent signal. The signal correlates with the number of viable cells, making the assay well suited for cytotoxicity studies.
Tox21 Assay Protocol Summary:
The mixture of HepG2 cell suspension and reagents were dispensed at 600cells/6 ul/well in 1536-well tissue culture treated black solid bottom plates using a Multidrop dispenser. After the assay plates were incubated at a 37 C/5% CO2 incubator for 5 hours, 23 nL of compounds dissolved in DMSO, positive and negative controls was transferred to the assay plate by a pintool work station. The plates were incubated at 37 C for 40 hours. The luminescence intensity were measured at 0h, 8h, 16h, 24h, 32h and 40h time points using ViewLux plate reader during compound treatment.
% is set by controls: 0 for no effect and ±100 for the full control effect.

| Structure (SMILES) | activity change, negative = cytotoxic | Potency |
| --- | --- | --- |
| CCC1(c2ccccc2)CCC(=O)NC1=O (stereo not given) | -0.404% [at 35.3 µM] |  |
| CC(Cc1ccccc1)NCCCCl (stereo not given) | 2.69% [at 35.3 µM] |  |
| c1ccc2c(c1)CCNC2 | 0.478% |  |
| COc1ccc(C=O)cc1O | 18.8% |  |
| CCCOC(=O)Cc1ccc(OCC(=O)N(CC)CC)c(OC)c1 | 0.392% [at 35.3 µM] |  |
| CCOP(=O)(CN(CCO)CCO)OCC | 0.926% |  |
| Cc1ccc(S(=O)(=O)N[C@@H](CCCCN)C(=O)CCl)cc1 | 2.27% [at 35.3 µM] |  |
| O=c1[nH]c2ccccc2o1 | -5.63% |  |
| CC[C@H](N)c1ccccc1 | 16.6% |  |
| N[C@@H]1C[C@H]1c1ccccc1 | 0.52% [at 35.3 µM] |  |
| Oc1ccc(Cc2ccc(O)cc2)cc1 | -0.425% |  |
| NNC(N)=O | -0.513% |  |
| Cc1cccc2sc3nncn3c12 | 0.728% |  |
| O=C(Cl)CCl | 2.75% |  |
| OCC(Cl)CCl (stereo not given) | -0.349% |  |
| C[C@]12C=CC(=O)C=C1CC[C@@H]1[C@@H]2CC[C@@]2(C)[C@H]1CC[C@]2(C)O | -6.36% [at 35.3 µM] |  |
| ClCC1CO1 (stereo not given) | 1.64% |  |
| C[C@H](N)C(=O)c1ccccc1 | -2.72% |  |
| O=C(NC(=O)c1c(F)cccc1F)Nc1cc(Cl)c(F)c(Cl)c1F | -3.47% |  |
| CCCCCCCCSC(=O)Oc1cc(Cl)nnc1-c1ccccc1 | 1.73% |  |

| Structure (SMILES) | activity change, negative = cytotoxic | Potency |
| --- | --- | --- |
| C=CCN1CC[C@]23CCCC[C@H]2[C@H]1Cc1ccc(O)cc13 | 1.35% [at 35.3 µM] |  |
| O=C1CC(=O)NC(=O)N1 | 2.02% |  |
| C=C(Cl)CCl | -4.94% |  |
| C=CC1(C)OC(=O)N(c2cc(Cl)cc(Cl)c2)C1=O (stereo not given) |  | inactive |
| CN=CNc1ccc(C)cc1C | -0.782% |  |
| Cn1c(CCCC(=O)O)nc2cc(N(CCCl)CCCl)ccc21 | 2.65% [at 35.3 µM] |  |
| CCOP(=S)(OCC)SCCl | 1.28% |  |
| CCOC(=O)CC(SP(=S)(OC)OC)C(=O)OCC (stereo not given) | -0.053% [at 35.3 µM] |  |
| CCC(CC)(CNC(=O)CCCO)c1cccc(OC)c1 | -1.46% [at 35.3 µM] |  |
| Cc1ccc(-c2nc3ccc(C)cn3c2CC(=O)N(C)C)cc1 | 3.79% [at 35.3 µM] |  |
| CN(CCO)CCO | -3.29% |  |
| CCOC(=O)COc1ccc(Cl)cc1Cl | 0.79% |  |
| NCCOS(=O)(=O)O | 2.7% |  |
| Cc1cc(OC(=O)N(C)C)nn1C(=O)N(C)C | 1.1% |  |
| CCC(C)C(C)(COC(N)=O)COC(N)=O (stereo not given) | 0.697% [at 35.3 µM] |  |
| BrCC1CO1 (stereo not given) | 21.2% |  |
| C=C(Cl)CSC(=S)N(CC)CC | 0.249% |  |
| CN(C)CCN(C)C | -0.363% |  |
| O=P(O)(O)CN(CP(=O)(O)O)CP(=O)(O)O |  | inactive |
| C[C@H]1CCCC(=O)CCC/C=C/c2cc(O)cc(O)c2C(=O)O1 |  | inactive |
